Screens (PubChem BioAssay)
A selection: hits, their analogues and other compounds. The true share with any hit is near 0.41%.
YopH PTP inh – YopH tyrosine phosphatase inhibitors, primary screen, biochemical, fluorescence Ex485/Em525; hit rate 0.16% among 140,000; inhibition, % (test concentration not listed); YopH tyrosine phosphatase [Yersinia enterocolitica]; in the data active means inhibition above about 50%
RmlC RmlD mix – RmlC and RmlD coupled enzyme inhibitors, primary screen, biochemical, 384-well, compound mixtures, retest; RmlC/RmlD coupled enzyme inhibition, 384-well mixture HTS; inhibition, % at 5.5 µM; hit rate 0.39% among 110,000; AID 1532, 2009; in the data active means inhibition above about 30%, passing the limit was not always enough
RmlCD fluor art – counter-screen for RmlC/RmlD inhibitors: fluorescence artifact, dose response, artefact control, biochemical; shares compounds with RmlC RmlD mix; RmlC/RmlD assay fluorescence artifact counter-screen; calls only; hit rate 96% among 360; AID 1696, 2009; call rule not given here;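 further: compound alone with no enzyme and no substrates present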
Active calls of the source: *; i = inactive; / = not tested or not shown; + = active, no number.

SMILES | YopH PTP inh | RmlC RmlD mix | RmlCD fluor art
CN1CCN(C2=CC(=O)OC23CCCCC3)CC1 | -27 | -12 | /
CC(=O)C(C(C)=O)C1(O)C(=O)c2ccccc2C1=O | 98* | / | /
Cc1cc(=O)n2ccccc2c1C#N | 10 | 104* | +
CC1(C)Cc2nc(N3CCOCC3)c(C#N)cc2CO1 | 0 | -40 | /
CC1=C(C(=O)OC(C)C)C(c2ccccc2)NC(=S)N1C (stereo not drawn) | -22 | / | /
CCOc1ccc(S(=O)(=O)Nc2ccc(O)c(Sc3ncn[nH]3)c2)cc1 | -24 | / | /
CC1Cc2ccccc2N1C(=O)CO/N=C/c1ccc(OC(F)F)cc1 (stereo not drawn) | -14 | / | /
CC(=O)C1=C(c2ccc(Br)cc2)C(=O)c2ccccc2C1=O | 4 | / | /
O=C(NCC1CCCO1)c1cc(-c2ccco2)nc2ccccc12 (stereo not drawn) | -37 | 53* | +
CCC12OC(=N)C(C#N)(C1C)C(C#N)(C#N)C(c1ccccc1)O2 (stereo not drawn) | -13 | / | /
CC(=O)Nc1nonc1NC(C)=O | -5 | -9 | /
CCCCn1c(-c2cccs2)nc2nc3ccccc3nc21 | -21 | 56 | /
COc1ccc(C)cc1NC(=O)c1cnc2scc(C)n2c1=O | 23 | 47* | +
Nc1ccc2nc(-c3ccccc3)[nH]c2c1 | -28 | 100 | /
CNC(=O)COC(=O)c1cc(-c2ccco2)nc2ccccc12 | / | / | +
COc1ccccc1-c1c(C)oc2c(CN3CCN(C)CC3)c(O)ccc2c1=O | -36 | 43* | +
CCN(CC)c1ccc(NC(=O)c2cccc(OC)c2)c(C)c1 | 51* | 7 | /
COc1ccc(-c2c[n+]3c(n2-c2ccccc2)CCCCC3)cc1 | -26 | / | /
CCSc1cc(N2CCOCC2)nc(-c2ccc(Cl)cc2)n1 | -34 | / | /
O=C(NCCN1CCOCC1)c1ccc(=O)oc1 | -7 | 43* | +
O=C(Cc1ccc([N+](=O)[O-])cc1)Nc1ccc(O)cc1C(=O)O | -22 | / | /
CCCn1c(C)cc(C(=O)COC(=O)c2cc(S(=O)(=O)NCC(C)C)c(Cl)cc2Cl)c1C | -20 | -15 | /
COc1cc(OC)cc(C(=O)N2CCC(n3c(C)nc4cc(F)ccc43)CC2)c1 | -33 | / | /
CN(C)CCNC(=O)c1coc(=O)c(Br)c1 | -6 | 62* | +
CN(C)CCNC(=O)c1cc2c(s1)-c1ccccc1OC2 | -29 | 161* | +
SMILES | YopH PTP inh | RmlC RmlD mix | RmlCD fluor art
CCOCCCn1c(C)nc2c(c1=O)c1nc3ccccc3nc1n2CCC1=CCCCC1 | -11 | / | /
CN1CCN(CCCNC(=O)c2ccc3c(c2)N(Cc2ccccc2)CCS3)CC1 | -36 | 38* | +
COc1cccc(-c2cc(C(F)(F)F)n3ncc(C(=O)NCC4CCCO4)c3n2)c1 (stereo not drawn) | 4 | 8 | /
Cc1cc(O)c(C(C)C)cc1NC(=O)c1cccc(Cl)c1 | -25 | -12 | /
Cn1c(CN2CCN(C(=O)c3ccc(F)cc3)CC2)nc2cc([N+](=O)[O-])ccc21 | -33 | / | /
CN(C)Cc1c(O)c(Cl)cc2c3c(c(=O)oc12)CCCC3 | -36 | 140* | +
COc1ccc2[nH]c(N=Nc3ccccc3C)c(O)c2c1 | -15 | / | /
Oc1ccc(C=Nc2cccc3ncccc23)c(O)c1 | -43 | -13 | /
CCCOc1ccc2c(C)c(CC(=O)OC)c(=O)oc2c1 | -8 | -9 | /
O=C(N/N=C/c1cccc(F)c1)c1cc(-c2ccco2)nc2ccccc12 | 4 | 3 | /
O=[N+]([O-])c1cccc(-c2nnn(C34CC5CC(CC(C5)C3)C4)n2)c1 | -23 | -6 | /
Cc1cccn2c(=O)c3cc(C(=O)NCCN4CCOCC4)c(=N)n(CCc4ccccc4)c3nc12 | -28 | / | /
Cc1cc(/C=C2\SC(=Nc3ccccc3)NC2=O)c(C)n1-c1ccc(S(N)(=O)=O)cc1 | -38 | 6 | /
CCOc1ccc(C2OC34CCCCC3C(C#N)(C#N)C2(C#N)C(=N)O4)cc1OC (stereo not drawn) | -23 | + | +
COc1ccc2oc(=O)c(C(=O)n3ccc(C)n3)cc2c1 | 5 | 111* | +
COc1ccc(-c2nc(C#N)c(N3CCC(C(N)=O)CC3)o2)cc1OC | -8 | 41* | +
Cn1c(=O)c2cn(Cc3ccc(Cl)cc3)cc2n(C)c1=O | 22 | 5 | /
NC(=O)c1ccc(-c2ncc(-c3ccccc3)o2)cc1 | -42 | 73* | +
COc1ccc2cc(-c3nc4ccccc4n3C)c(=O)oc2c1 | -24 | 31* | +
COc1ccccc1NC(=O)Cn1c(=O)n(CCc2c[nH]c3ccccc23)c(=O)c2cccnc21 | -32 | / | /
CC(C)C(=O)Nc1ncc2c(n1)CC(c1cccs1)CC2=O (stereo not drawn) | -31 | 45 | /
CCn1c(C)nc2cc(C(=O)N/N=C(\C)c3ccc(OC)cc3O)ccc21 | / | / | +
COCCn1c(=N)c(C(=O)NCCc2ccc(OC)cc2)cc2c(=O)n3cccc(C)c3nc21 | -13 | 9 | /
Cc1coc(NC(=O)CSc2nc(-c3ccc(Cl)cc3)cc(C(F)(F)F)c2C#N)n1 | -4 | 4 | /
COc1ccc(-c2c(C(C)=O)c(C)nc3sc4c(=N)n(N)cnc4c23)cc1 | -20 | / | /
SMILES | YopH PTP inh | RmlC RmlD mix | RmlCD fluor art
CSc1ccc(-c2c(C#N)c(N)nc3c2CCCC3)cc1 | -49 | 33* | +
Cc1c2oc3c(C)ccc(C(=O)N[C@@H]4C(=O)N[C@H](C(C)C)C(=O)N5CCC[C@H]5C(=O)N(C)CC(=O)N(C)[C@@H](C(C)C)C(=O)O[C@@H]4C)c3nc-2c(C(=O)N[C@@H]2C(=O)N[C@H](C(C)C)C(=O)N3CCC[C@H]3C(=O)N(C)CC(=O)N(C)[C@@H](C(C)C)C(=O)O[C@@H]2C)c(N)c1=O | / | -5 | /
O=C(c1ccc(F)cc1)n1c(NCc2ccccc2)n[nH]c1=S | / | / | i
O=C(Nc1nc2ccccc2s1)c1cc(-c2ccco2)nc2ccccc12 | 23 | / | /
Cc1cc(NCCCN2CCOCC2)n2c(nc3ccccc32)c1C#N | -43 | 71* | +
CC1CN(c2oc(-c3cccs3)nc2C#N)CC(C)O1 (stereo not drawn) | -48 | 75* | +
CCCCn1c(=O)c(C(=O)c2ccccc2)nc2ccccc21 | -16 | 2 | /
COc1cc(CN2C(=O)C(NC(=O)c3ccco3)(C(F)(F)F)C3=C2CC(C)(C)CC3=O)cc(OC)c1 (stereo not drawn) | -2 | -16 | /
CCOC(=O)c1oc2c(CN3CCN(C)CC3)c(O)ccc2c(=O)c1-c1ccccc1OC | -7 | 9 | /
COc1ccc2c3c(c(=O)oc2c1OCC(N)=O)CCCC3 | -16 | 32* | +
OCC(CO)(CO)N=Cc1c(O)ccc2ccccc12 | -39 | -4 | /
CCOC(=O)c1c(N)n(Cc2ccco2)c2nc3ccccc3nc12 | -36 | 72 | /
FC(F)(F)c1cc(-c2ccc(Cl)cc2)nc2ncnn12 | -14 | -5 | /
CC1(C)CCCN(C(=O)c2coc(=O)c(Br)c2)C1 | -57 | 54* | +
COCCNC(=O)CSc1nnc(CCCN2C(=O)c3cccc4cccc(c34)C2=O)n1-c1ccccc1 | -40 | / | /
Cc1ccc(NC(=S)NNC(=O)c2nnn(-c3ccccc3)c2C)cc1 | -28 | / | /
CC(C)(C)NC(=O)c1cccc2c1OC(C)(C)C2 | -1 | / | /
COc1ccc(-c2oc3ccc(-c4cc(OC)c(OC)c(OC)c4)cc3c2-c2ccc(OC)cc2)cc1 | / | -56 | /
COCCNC(=O)c1c(N)n(-c2ccccc2)c2nc3ccccc3nc12 | 1 | / | /
CCOC(=O)c1ccc(CNCc2ccc(C)cc2)cc1 | 9 | / | /
